Shown is part of a subset that was picked to be rich in hits.
Pf Dd2 inh: inhibitors of Plasmodium falciparum Dd2 growth | P. falciparum Dd2 growth, SYBR Green, 72 h | Potency, µM (series often up to 28.9 µM), most hits filed as inhibitors | actives 4.3% (n = 120,000); active means well fitted inhibition curve with a large enough effect; further: nearly all actives have a fitted effect of over 65% in size
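Infected erythrocytes (Dd2, 0.3% parasitemia, 2.5% hematocrit final) are added to compound in RPMI-1640/Albumax II medium, grown 72 h at 37C in low oxygen, then lysed with saponin/Triton-X containing SYBR Green and read by fluorescence.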
Hits are given with their value; i = inactive.

SMILES	Pf Dd2 inh
CCCCS(=O)(=O)N[C@@H]1CN(Cc2ccncc2)C[C@H]1CN(C)C	i
COc1cc(OC)c(NC(=O)Cn2nc3n(c2=O)CCCCC3)cc1Cl	i
CCOC(=O)C1(Cc2cccc(OC)c2)CCCN(C(=O)COc2ccccc2)C1 (configuration not stated)	i
CCOc1ccc(-c2nnc(SCC(=O)c3ccc(Br)cc3)n2-c2ccccc2)cc1	i
CNC(=O)c1c(NC(=O)/C=C/c2ccccc2Cl)sc2c1CCC2	i
CN1CCN(Cc2c(O)ccc3cc(-c4ccc(Cl)cc4)c(=O)oc23)CC1	5µM
COc1ccc(-c2noc(-c3ccc(N4C[C@H]5CC[C@H]4C5)nc3)n2)cc1	i
CC(C)(O)CCc1ccc(CN2CCN([C@H]3CCCC[C@@H]3O)CC2)cc1	i
COc1ccc(-c2ccnc(N[C@H]3CO[C@H]4[C@@H]3OC[C@H]4OCC(N)=O)n2)cc1	i
Cc1ccccc1S(=O)(=O)N1CCC(CCC(=O)N2CCc3ccccc3C2)CC1	i
CNC(C)c1ccc(OC(F)(F)F)cc1 (configuration not stated)	i
O=C(NC1CCN(c2cc(-c3ccc(Cl)cc3)[nH]n2)CC1)c1ccc2[nH]ccc2c1	i
CCc1ccc(CNC(=O)Cn2c(-c3cccs3)cc3cc(F)ccc32)cc1	i
COc1ccc(CCNC(=O)c2c[nH]n3c(=O)c(Cc4ccccc4Cl)c(C)nc23)cc1OC	10µM
Nc1c(C(=O)Nc2ccccc2Cl)nnn1Cc1cccc(Cl)c1	7.08µM
COc1ccc(N2C(=O)CSC23C(=O)N(Cc2ccc(C)cc2)c2ccccc23)cc1Cl (configuration not stated)	i
CC(C)(C)OC(=O)N1CCC(c2c(C(=O)N3CCN(C(=O)c4ccco4)CC3)cnn2-c2ccccc2)CC1	i
CC(=O)N1CCC(NC[C@H]2O[C@@H]3C[C@@H](CC(=O)N4CCOCC4)O[C@@H]3[C@@H]2O)CC1	i
COc1ccc(CN(C)Cc2ccc(-c3ccccc3)cc2)cc1	i
CC(=O)N1CCc2c(sc3c2c(=O)n(-c2ccccc2)c(=O)n3CC(=O)c2ccccc2)C1	i
COc1ccc(OC)c(CNCc2c(C(=O)O)n(Cc3ccccc3)c3cc(OC)ccc23)c1	i
O=C(NCc1ccc(F)cc1)c1cc(-c2cnccc2Cl)c2cccn2n1	8.91µM
O=C(CCN1Cc2ccccc2C1=O)N[C@H](c1cccs1)C1CC(O)C1 (some centres not stated)	i
O=C(O)C1CCc2nnc(C3CCCN([S+](=O)([O-])c4ccccc4)C3)n21 (configuration not stated)	i
O=C(NCCC1CCN(C(=O)Nc2ccc(F)cc2F)CC1)c1ccco1	i
SMILES	Pf Dd2 inh
CCN(CC)CC[C@H]1CN(C(=O)NC(C)C)CC[C@H]1CC(=O)O	i
CC(C)(C)c1ccc(-c2cc(C[C@H]3CNCC[C@H]3CC(=O)Nc3ccccc3)no2)cc1	i
O=C(c1scc2c1OCCO2)N1CCCC(N2CCN(c3cccc(Cl)c3)CC2)C1 (configuration not stated)	i
O=C1COc2ccc(-c3ccsc3)nc2CN1Cc1ccc(C(F)(F)F)cc1	7.94µM
CCN1CCN(Cc2c(O)ccc3c(C)c(-c4ccc(OC)cc4)c(=O)oc23)CC1	5µM
CCC(C(=O)N1CCc2onc(-c3ccc(F)c(F)c3)c2C1)n1cccn1 (configuration not stated)	i
Cc1ccc(-c2nc3cccc(C)n3c2Nc2ccc3c(c2)OCO3)o1	i
Cc1ccccc1Cn1cnc2c(oc3ccccc32)c1=O	8.9µM
CCOc1ccccc1NC(=O)c1nn(-c2ccc(OC)cc2)c(=O)c2c1c1ccccc1n2C	i
O=C1NC(=NC2CCCCC2)C2(CCN([S+](=O)([O-])c3ccccc3)CC2)N1c1cccnc1	i
Cc1ccc(-c2cnc([C@@H]3COCCN3Cc3cn(C)c4ccccc34)[nH]2)cc1	i
CCc1nc2c(c(-c3ccc(Cl)cc3)n1)CCN(CCC(C)C)CC2	i
Cc1ccncc1C(=O)N1CC(c2nnc(-c3ccncc3)o2)C2(CCOCC2)C1 (configuration not stated)	i
C[C@@H]1CN(c2ccc3nnc(-c4ccccn4)n3n2)C[C@H](C)O1	i
CCCS(=O)(=O)N1C[C@@H](Oc2ccccc2)C[C@H]1C(=O)NCCOC	i
Cc1ccc(CSc2oc(-c3cccs3)nc2S(=O)(=O)c2ccccc2)cc1	i
CCCc1noc(-c2cn(C3CCN(C(=O)c4ccc(C#N)cc4)CC3)nn2)n1	13µM
O[C@@H]1C[C@@H](c2nc(C3CC3)no2)N(Cc2cccs2)C1	i
O=C(Nc1nnc(C2CC2)s1)C1CC(=O)N(c2n[nH]c3cc(Br)ccc23)C1 (configuration not stated)	i
O=C1CCN(S(=O)(=O)c2ccccc2)CCCN(Cc2ccncc2F)CCN1	i
CC1Oc2ccc(NC(=O)Cc3cccs3)cc2CN(Cc2ccc(Cl)cc2)C1=O (configuration not stated)	i
CCOC(=O)C1(Cc2ccccc2C)CCCN(Cc2nccn2CC)C1 (configuration not stated)	10µM
O=C(c1ccc(Cl)cc1)N1CC2(CCN(Cc3c[nH]c4ccccc34)CC2)Cc2ccccc21	2.51µM
COc1ccc(CNC(=O)c2cc3cc4ccc(C)cc4nc3o2)cc1	i
COC[C@@H]1CN(C(=O)c2cccc(C)c2)C[C@H]1c1nc(C2CC2)no1	i
SMILES	Pf Dd2 inh
Cn1c(C(=O)NCCc2ccccn2)nc2nc(-c3ccccc3)c(Cl)cc21	i
CC(C)CCN1CC[C@H](c2nc3ccccc3[nH]2)C1	i
O=C(NCCCN1CCCC1=O)C1Cn2cccc2C(=O)N1Cc1ccccc1 (configuration not stated)	i
COc1ccc(CN2CCN(c3nc4ccccc4o3)CC2CCO)c(F)c1 (configuration not stated)	i
COc1cc(NC(=O)Cn2c(-c3cnccn3)nc(C)c(CCO)c2=O)cc(OC)c1	i
O=c1c2nc(-c3ccncc3)ccc2ncn1-c1ccccc1	i
COc1ccc(C2=NOC3(CCCN(Cc4ccc(C(F)(F)F)cc4)C3)C2)cc1 (configuration not stated)	i
CCN(CC)C(=O)c1sc2c(c1C)c(=O)n(CCc1ccccc1)c(=O)n2Cc1cccc(Cl)c1	i
COc1ccc(NC(=O)Cn2cc(S(=O)(=O)c3ccc(C)cc3)c(=O)c3ccccc32)cc1OC	i
CC(C)CNC(=O)C1Cn2cccc2C(=O)N1Cc1cccnc1 (configuration not stated)	7.94µM
Cc1ccccc1NC(=O)CSc1nc2ccccc2c2nc(CCn3cncc3C)nn12	i
Cc1ccc(-c2cc(N3CCCN(C(=O)c4ccsc4)CC3)n[nH]2)cc1C	i
COc1ccc(-n2ncc(C(=O)NCCc3ccsc3)c2C2CCN(C(=O)OC(C)(C)C)CC2)cc1	i
CC(=O)NC1(C)CCCN(c2ccc(Oc3ccccc3)cc2)C1 (configuration not stated)	i
COc1ccccc1N1CCN(C(=O)c2cc3c(-c4ccccc4F)nn(C)c3s2)CC1	11.2µM
Cc1ccc(-c2nnc(Nc3ccc(OC(F)(F)Cl)cc3)c3ccccc23)cc1S(=O)(=O)NC(C)(C)CO	12.6µM
CCn1nc(CNC(=O)C2CC3(CCNCC3)CN2)c2ccccc21 (configuration not stated)	i
COc1cc(Cl)c(C)cc1NC(=O)c1cn(C2CCCC2)c(=O)c2c1c1ccccc1n2C	i
CCc1noc([C@@H]2CC(F)(F)CN2C(=O)c2ncccn2)n1	i
O=C(O)c1cncc(N2CCC3(CC2)CNC(C(=O)O)C3)n1 (configuration not stated)	i
COc1ccc(C(=O)N2CCC3(CC2)N=C(c2cccc(Br)c2)NO3)c(OC)c1	i

Assay outcomes (PubChem)
